Screening results from PubChem.
TRHR PAM = allosteric enhancers of human TRH receptor; P34981; TRHR cells, fluo-8 calcium fluorescence, EC20 TRH enhancement; enhancement, % at 2 µM; 360,000 tested, 0.66% active; AID 493056; in the data active = enhancement above about 30%
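TRHR-expressing cells loaded with fluo-8 calcium dye were read kinetically (ex 480/em 530) during compound addition, then stimulated with an EC20 of TRH (10 nM final). Enhancement of the Gq-mediated intracellular calcium response was scored.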
TRHR ag = activates the human TRH receptor; AID 493084; 360,000 tested, 0.18% active; TRHR cells, calcium flux fluo-8, FDSS agonist mode; activation, % at 2 µM
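Fluo-8-loaded TRHR cells; 10 s baseline, compound added, kinetic Ca2+ fluorescence read 1/s, agonist mode.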
D1 antag = human D1 dopamine receptor antagonism. activity change, negative = inhibition, % at 10 µM. 360,000 tested, 3.2% active. HEK293 TREx D1 cells, calcium flux, dopamine EC80; active compounds read low. P21728; in the data active = activity change below about -30%
Target sequence (P21728 whole entry, looked up): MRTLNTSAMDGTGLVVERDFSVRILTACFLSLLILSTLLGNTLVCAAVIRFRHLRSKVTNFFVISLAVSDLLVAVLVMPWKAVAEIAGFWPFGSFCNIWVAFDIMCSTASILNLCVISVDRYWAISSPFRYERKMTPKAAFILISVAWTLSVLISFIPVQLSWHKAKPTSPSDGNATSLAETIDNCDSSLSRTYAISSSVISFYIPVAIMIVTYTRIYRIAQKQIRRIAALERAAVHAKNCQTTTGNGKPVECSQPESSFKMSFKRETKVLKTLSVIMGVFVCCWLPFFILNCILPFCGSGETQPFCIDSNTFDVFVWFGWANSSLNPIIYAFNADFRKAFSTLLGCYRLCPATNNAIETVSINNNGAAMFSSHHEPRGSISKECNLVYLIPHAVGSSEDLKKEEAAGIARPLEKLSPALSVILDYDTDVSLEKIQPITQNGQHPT
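Kinetic fluorescence of a calcium dye serves as the read-out. D1-expressing Hek293 Trex cells, induced overnight at 30 C, are exposed to compound for 180 s before an EC80 dopamine addition, then read 180 s further.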
D1 ag = agonists of human D1 dopamine receptor. HEK293 T-REx D1 cells, calcium flux, agonist mode. activation, % at 2 µM. 360,000 tested, 1% active
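Tetracycline-induced HEK293 TREx D1 cells, force-coupled to calcium signalling, were dye-loaded with a no-wash calcium kit. Compound was pin-added after a 10 s baseline. Fluorescence was read kinetically at 1 cycle/s for 180 s, with calcium rises flagged as agonism.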
D1 potentiator = human D1 dopamine receptor positive modulation; HEK293 TREx D1 cells, calcium flux, dopamine EC20 potentiation; potentiation, % at 10 µM; 360,000 tested, 0.036% active; AID 504651; in the data active = potentiation above about 30%
Large screens that a line does not name were inactive; ! = a repeat was not active. An excerpt weighted towards active compounds, which were near 4.6% of everything screened. Rule as the data show it, unless noted: active = activation above about 30%; inactive = the rest.

Cc1nn(CCC(=O)NCc2ccc(N(C)C)cc2)c(=O)c2nn(-c3ccccc3)c(C)c12	D1 antag -31!
CCOc1cc(C2C3=C(CC(C)(C)CC3=O)N(CCOC)C3=C2C(=O)CC(C)(C)C3)ccc1O	none
COc1ccc(Cn2c(C3CCCCC3)nc3c(c(=O)c4ccccc4n3C)c2=O)cc1	D1 ag 42
O=C(O)c1ccccc1N/N=C/c1c(Sc2nnnn2-c2ccccc2)nc2ccccn2c1=O	D1 antag -43
CCOC(=O)N1CCC(N2C(=O)c3ccccc3C2Nc2ccccc2C)CC1 (stereo unspecified)	D1 antag -71
Cc1ccc(CSc2nc(=O)c3c(n2C)NC(=O)CC3c2ccc(OC(C)C)cc2)cc1 (stereo unspecified)	D1 ag 46.0
CCOc1ccccc1C(=O)Oc1c(S(=O)(=O)c2ccc(C)cc2)c(C)nn1-c1ccccc1	none
Cc1cccc(C)c1Nc1nnc(SCC(=O)NCc2cccs2)s1	none
COc1ccccc1NS(=O)(=O)c1cc([N+](=O)[O-])ccc1N/N=C/c1c(C)[nH]c2ccccc12	D1 ag 62
CCN(CC)S(=O)(=O)c1cc(C(=O)Nc2ccncc2)ccc1Cl	D1 antag -31.0
O=C(NNC(=S)NC(=O)c1cccnc1)c1ccc(Cl)cc1	none
COc1cccc(NC(=O)c2oc3ccccc3c2NC(=O)c2ccccc2C)c1	none
COc1ccccc1CNC(=O)c1cccn1-c1nnc(N2CCCC2)s1	none
CCOC(=O)C1(Cc2cccc(OC)c2)CCN(CC(O)CO)CC1 (stereo unspecified)	D1 antag -44
Cc1c(C)n2c(SCC(=O)N3CC(C)OC(C)C3)nnc2[nH]c1=O (stereo unspecified)	none
CC(=O)Nc1ccc(S(=O)(=O)NCc2cccn2Cc2cccc(C)c2)cc1	none
COc1cc(O)c(C(CC(=O)N2CCCCC2)c2cc(OC)c(OC)c(OC)c2)c(OC)c1 (stereo unspecified)	none
Cc1ccc(Cl)cc1N1CCN(S(=O)(=O)c2ccc3[nH]c(=O)ccc3c2)CC1	D1 antag -89.2
COCCNC(=O)/C(C#N)=c1\s/c(=C\c2ccccc2OC(F)F)c(=O)n1Cc1ccccc1	TRHR ag 103.2
C=C1C(=O)C=C2CN(C(=O)c3ccccc3)[C@@](Cc3ccc(F)cc3)(C(=O)OC)[C@@H]12	D1 antag -35, D1 ag 90
O=C(NNC(=O)c1ccc(Cl)c(Cl)c1)c1cccnc1	D1 antag -74
Cc1ccc(NC(=O)CCN2C(=O)NC(C)(C)C2=O)cc1F	none
COC(=O)CSc1nc(NCc2ccccc2)nc(N(C)C)n1	D1 antag -40
Cc1ccccc1-c1noc(-c2ccccc2C(=O)NCC2CCCO2)n1 (stereo unspecified)	D1 antag -30
CC(C)c1ccc(O)c(NC(=S)NC(=O)c2ccc3c(c2)OCO3)c1	D1 antag -66
Cc1cccc(NC(=O)CSc2nc3ccc(NC(=O)c4ccco4)cc3s2)c1	none
CCN(Cc1ccccc1)C(=O)Cn1c(=O)n(-c2cccc(C)c2)c(=O)c2c1c1cc(C)ccc1n2C	none
CCN1CCN(Cc2oc(CO)cc(=O)c2O)CC1	none
Cc1ccc(-n2ncc3c(NC4CCCCCC4)ncnc32)cc1	none
Cc1cc(C)c(NC(=O)CCn2c(=O)c3cccn3c3ccccc32)c(C)c1	D1 antag -49
CN(C)S(=O)(=O)c1cccc(COC(=O)c2cc([N+](=O)[O-])ccc2N2CCOCC2)c1	D1 antag -39
COc1cc(NC(=O)CCc2nc3cccnc3n2Cc2cccs2)cc(OC)c1OC	none
O=C(N/N=C/c1ccccc1F)c1cccc2ccccc12	none
O=C(NCCN1CCN(c2ccccc2F)CC1)C1COc2ccccc2C1 (stereo unspecified)	D1 antag -57
O=C1CCc2ccc(OCCCCN3CCN(c4cccc(Cl)c4Cl)CC3)cc2N1	D1 antag -44 (no result: D1 ag, D1 potentiator)
Cc1ccccc1Nc1c(-c2c[nH]c3ccccc23)nc2cccc(C)n12	D1 ag 33
O=C(NC(NNc1ccc([N+](=O)[O-])cc1)(C(F)(F)F)C(F)(F)F)c1ccccc1Cl	D1 antag -38
Cc1cccc(OCC(=O)Nc2cc(Cl)ccc2-n2cncn2)c1C	none
O=C(Nc1ccc(N2CCN(C(=O)c3ccccc3F)CC2)cc1)c1ncn[nH]1	TRHR PAM 33
CCOc1ccc(CNCc2c(C(=O)O)n(Cc3ccc(OC)cc3)c3ccccc23)cc1	none
COc1cccc(CNC(=O)CCc2c(C)nn(-c3ccc(N4CCCC4)nn3)c2C)c1	D1 antag -40.5
CCc1ccc(Cn2c(CNS(=O)(=O)c3ccc4c(c3)CCCC4)nc3cccnc32)cc1	none
CN(Cc1ccccc1)C(=O)C1CCN(S(=O)(=O)Cc2ccccc2)CC1	none
Cc1ccc2c(=O)cc(C(=O)Nc3c(C(=O)Nc4cccc(Cl)c4)oc4ccccc34)oc2c1	D1 antag -46
O=C(CN(c1ccccn1)S(=O)(=O)c1ccc(F)cc1)Nc1ccccc1	none
CS(=O)(=O)N(CCCC(=O)N1CCCCCC1)c1cccc(Cl)c1	D1 antag -38
CCCCCCOc1ccc(NC(=O)CC2C(=O)N(CC)C(=S)N2Cc2ccco2)cc1 (stereo unspecified)	D1 antag -40
O=C(Cc1cccc(NC(=O)C2CCCN(C(=O)C3CCCCC3)C2)c1)Nc1cccc(C(=O)N2CCCC2)c1 (stereo unspecified)	none
CCCn1ncc(CN2CCN(Cc3ccc(C)o3)C(CCO)C2)c1C (stereo unspecified)	none
Clc1ccc(CSc2nnc(-c3c[nH]c4ccccc34)o2)cc1	none
CC(=O)c1ccc(OCc2cc(C(=O)N3CCC(Oc4ccccc4C)CC3)no2)cc1	D1 antag -53
CC(C)C(=O)N(Cc1ccccc1)c1ccccn1	none
CCc1ccc(NC(=O)CC2C(=O)N(c3cccc(OC)c3)C(=O)N2Cc2ccc(F)cc2)cc1 (stereo unspecified)	none
COc1ccc(NC(=O)CCSc2nc(-c3ccco3)cc(C(F)(F)F)n2)cc1	none
CCOc1ccc(S(=O)(=O)Nc2ccc3c(c2)N(C(C)=O)CCC3)cc1	D1 antag -32
Cc1cccc(-c2c3c(=O)n(C)c(=O)n(C)c3cn2-c2cc(N)c(Cl)cc2Cl)c1	none
Clc1ccc(CN2C3=NCCN3c3ccccc32)cc1Cl	D1 ag 35
CCOc1ccc(S(=O)(=O)Nc2nc3ccccc3nc2-n2ccc(=NC(=O)c3cccs3)cc2)cc1	D1 antag -33, D1 ag 72
CN(C)c1cccc(C(=O)N/C=C/n2cnc3cc(C(F)(F)F)ccc32)c1	D1 antag -39
S=C(Nc1ccc(Cl)c(Cl)c1)NC1CCN(Cc2ccccc2)CC1	D1 antag -43, D1 ag 47
COC(=O)c1cc(NC(=O)Nc2cccc(Cl)c2)ccc1Cl	D1 antag -41.4
O=C(NC1CC1)c1ccc2c(c1)S(=O)(=O)c1cc(Cl)ccc1C2=O	none
CC(CC12CC3CC(CC(C3)C1)C2)NCc1ccccc1O (stereo unspecified)	none
Cc1cccc(C(=O)NC(=S)NNC(=O)c2ccc(Cl)cc2)c1	D1 ag 172.0
O=S(=O)(NCC(c1ccco1)N1CCN(c2ccccc2)CC1)c1ccccc1 (stereo unspecified)	none (no result: D1 antag)
Cc1csc(NC(=O)c2ccc(Cn3nc(C)c(Br)c3C)o2)n1	none
COc1ccccc1Oc1ccc2c(c1)C(=O)N(c1cccc3ncccc13)C2=O	D1 antag -34.5
CCOC(=O)[C@H]1[C@H]2COc3ccc(OC)cc3[C@@H]2N2C(=O)CN(C)C(=O)[C@@]12C	none (no result: D1 antag)
CC1CCN(S(=O)(=O)c2ccc3c(c2)CC(C)N3C(=O)C2CCC2)CC1 (stereo unspecified)	D1 antag -34
O=C(/C=C/c1ccc([N+](=O)[O-])cc1)NCCSc1ccccc1	D1 antag -30
